From PubChem BioAssay (NCATS) come the findings set out here.

Results filed as inconclusive are left out. Calls of active or inactive are those of the source. Unless noted, the call rests on the fitted dose curve; in most records, active means well fitted curve in the direction sought with a large enough effect; inconclusive means small, poorly fitted or top-dose-only effect, or another doubt; inactive means no such curve, though single readings can be large; an effect the other way counts as inactive or inconclusive. A value given as a limit tells only on which side of the number the result lay.

Test [1] addresses Lysosomal acid glucosylceramidase (Homo sapiens) (UniProt P04062). As to the kind of experiment: Glucocerebrosidase-p2 (AID 348; in the data active means potency below about 10 µM; further: potency means the concentration at half of the fitted maximal effect). The note with it: purified GBA, blue fluorogenic substrate, 40 min. In short, it runs like this:
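Compounds titrated from 0.6 nM upwards against 0.2 nM enzyme in pH 5.9 citric acid/KH2PO4, taurocholate, tween-20; blue fluorogenic substrate 80 uM, 40 min room temperature, stopped and read Ex 365/Em 440 for AC50.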

The nature of test [2]: AP1 Signaling Pathway (AID 357; active means well fitted curve in either direction with a large enough effect, not every such curve was filed as active; further: on the % scale 0 is the no-effect control and ±100 the full control effect). The note with it: ME-180 AP-1-bla reporter, EGF-induced, beta-lactamase ratio, 5 h; at 7.69 µM (top of the series) unless noted. In a few lines: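 Titration-series screen for positive or negative modulators of EC50 EGF-induced signaling in ME-180 cells carrying an AP-1-driven beta-lactamase reporter. After 5 hours at 37 degrees Celsius, CCF4 460nm/530nm emission ratio gave %Activity; AC50 values derived.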

In test [3] the target is Cytochrome P450 1A2 (Homo sapiens) (UniProt P05177). As to the kind of experiment: p450-cyp1a2 (AID 410; calls by dose curve; further: potency means the concentration at half of the fitted maximal effect). The settings on record: recombinant CYP1A2, luciferin-ME demethylation, luminescence; series mostly up to 57 µM. In a few lines: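 Inhibition was calculated relative to 57 uM furafylline (full inhibition). The reaction used human CYP1A2 at 20nM with Luciferin-ME at its Km, 100uM, driven by an NADPH-regenerating system for 60 min at room temperature.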
Sequence of Cytochrome P450 1A2 (Homo sapiens) (P05177 whole entry, looked up): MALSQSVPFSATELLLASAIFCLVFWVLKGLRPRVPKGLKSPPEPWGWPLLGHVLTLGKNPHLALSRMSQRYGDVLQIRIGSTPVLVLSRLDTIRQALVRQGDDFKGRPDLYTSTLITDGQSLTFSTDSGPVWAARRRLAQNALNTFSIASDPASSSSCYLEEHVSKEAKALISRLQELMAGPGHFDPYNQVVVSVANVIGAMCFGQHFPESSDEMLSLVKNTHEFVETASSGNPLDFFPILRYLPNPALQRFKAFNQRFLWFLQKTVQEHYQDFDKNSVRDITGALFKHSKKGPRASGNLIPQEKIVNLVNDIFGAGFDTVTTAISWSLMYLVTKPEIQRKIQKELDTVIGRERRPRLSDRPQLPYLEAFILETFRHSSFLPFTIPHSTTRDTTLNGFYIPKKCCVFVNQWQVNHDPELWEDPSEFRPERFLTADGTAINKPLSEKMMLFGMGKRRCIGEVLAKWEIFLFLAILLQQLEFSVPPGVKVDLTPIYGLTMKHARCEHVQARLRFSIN

The nature of test [4]: NFAT Signaling Pathway (AID 444; active means well fitted curve in either direction with a large enough effect, not every such curve was filed as active;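 further: carbachol stimulus at about its EC50 of 1 µM final; on the % scale 0 is the no-effect control and ±100 the full control effect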). The settings on record: Jurkat NFAT-bla M1, carbachol, beta-lactamase ratio, 5 h; at 7.69 µM (top of the series) unless noted. In short, it runs like this: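 Read-out: CCF4 FRET ratio (460 nm/530 nm) after 1 h RT dye loading, used for %activity and AC50 from titration series. Cells: Jurkat NFAT-β-lactamase/M1 line, treated with compound plus 1 uM carbachol for 5 h, 37 °C.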

Test [5] is described as follows: Stat Signaling Pathway (AID 446; active means well fitted curve in either direction with a large enough effect, not every such curve was filed as active;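 further: ME-180 cervical cancer cells given 40 pM IL-6 alongside compound; SIE-controlled beta-lactamase reporter measured as 460/530 nm FRET emission ratio; on the % scale 0 is the no-effect control and ±100 the full control effect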). The settings on record: ME-180 (cervical carcinoma) SIE beta-lactamase reporter, IL-6 stimulated, 5 h; at 7.69 µM (top of the series) unless noted. In a few lines:
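ME-180 SIE-bla cells; overnight plating; cpd + IL-6 40 pM, 5 h, 37 C; LiveBLAzer 2.5 h RT; 460/530 nm emission ratio. Normalized to 300 pM IL-6 and 125 nM JAK inhibitor controls.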

For test [6], the target named is Glucocorticoid receptor (Homo sapiens) (UniProt P04150). As to the kind of experiment: GR-GFP Redistribution (AID 450;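 active means compounds whose dose series gives a full or clear partial fitted curve of increased nuclear translocation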; further: potency means the concentration at half of the fitted maximal effect). The settings on record: U2OS GR-GFP nuclear translocation, laser cytometry, 2 h.
Sequence of Glucocorticoid receptor (Homo sapiens) (P04150 whole entry, looked up): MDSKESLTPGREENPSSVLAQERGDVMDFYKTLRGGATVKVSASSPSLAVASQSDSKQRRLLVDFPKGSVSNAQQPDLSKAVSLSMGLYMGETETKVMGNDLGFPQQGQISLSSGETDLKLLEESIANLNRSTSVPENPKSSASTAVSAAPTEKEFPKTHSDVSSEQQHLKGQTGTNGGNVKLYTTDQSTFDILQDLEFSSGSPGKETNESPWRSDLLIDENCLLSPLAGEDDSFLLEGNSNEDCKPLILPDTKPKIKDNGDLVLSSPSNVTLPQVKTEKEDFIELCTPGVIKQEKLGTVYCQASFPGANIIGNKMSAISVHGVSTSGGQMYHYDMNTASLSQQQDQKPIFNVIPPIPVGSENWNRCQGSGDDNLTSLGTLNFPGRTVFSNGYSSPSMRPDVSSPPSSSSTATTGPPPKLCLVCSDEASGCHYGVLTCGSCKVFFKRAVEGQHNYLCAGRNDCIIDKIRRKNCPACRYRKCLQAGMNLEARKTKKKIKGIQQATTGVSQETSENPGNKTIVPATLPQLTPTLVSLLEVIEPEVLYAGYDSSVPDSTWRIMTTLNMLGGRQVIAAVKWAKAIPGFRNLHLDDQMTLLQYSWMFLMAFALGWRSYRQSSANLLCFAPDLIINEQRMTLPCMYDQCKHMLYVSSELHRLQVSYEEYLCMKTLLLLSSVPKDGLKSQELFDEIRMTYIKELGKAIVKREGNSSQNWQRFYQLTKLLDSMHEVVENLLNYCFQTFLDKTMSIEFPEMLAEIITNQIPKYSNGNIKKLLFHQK
The target is the same in test [7]. In words: GR-EFC Redistribution (AID 451; calls by dose curve; further: potency means the concentration at half of the fitted maximal effect). The settings on record: CHO-K1 GR-EFC translocation, beta-gal luminescence, 2 h. In a few lines:
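Translocation of GR-ED fusion to nuclear EA restores b-gal, read by luminescence after 1 h room-temperature detection. Engineered CHO-K1 biosensor cells, 1,000/well, exposed 2 h at 37 C to titrations up to 46 uM final.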

Test [8] concerns the target Cytochrome P450 3A4 (Homo sapiens) (UniProt P08684). In words: qHTS Assay for Activators of Cytochrome P450 3A4 (AID 885). Further: nearly all actives have a fitted effect of over 65% in size. The note with it: recombinant CYP3A4, Luciferin-PPXE luminescence, 60 min; series mostly up to 57.1 µM. In a few lines:
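20nM CYP3A4 + 25uM Luciferin-PPXE (=KM), 200mM KPO4; cpd 10 min RT; NADPH regen, 60 min RT; stop w/ detection buffer, 20 min; luminescence. Normalized to 57 uM ketoconazole.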

Test [9] can be described thus: qHTS Assay for Lipid Storage Modulators (AID 1519; calls by dose curve). The settings on record: Drosophila S3 cells, BODIPY lipid droplet/cell ratio, laser cytometry, cells loaded with oleic acid; for activity change, negative = inhibition: at 57.5 µM (top of the series). In short, it runs like this:
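Cells seeded at 5,000 per well were treated with compounds over a concentration series and loaded with oleic acid (400 uM, as added). Lipid droplet fluorescence (488 nm excitation, 500-530 nm channel) was read by laser-scanning cytometry and normalized to 20 uM Triacsin C.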
In general terms: Quantitative high-throughput screening tests each substance at several concentrations.

Test [10] concerns the target Dual specificity protein kinase CLK4 (Homo sapiens) (UniProt Q9HAZ1). In words: qHTS Assay for Inhibitors of CDC-like Kinase 4 (Kinase-Glo Assay) (AID 1770). Further: nearly all actives have a fitted effect of over 65% in size. Further: potency means the concentration at half of the fitted maximal effect. The note with it: recombinant Clk4, Kinase-Glo ATP depletion luminescence; series mostly up to 66.7 µM. In a few lines: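 25 nM Clk4 with 100 uM RS repeat peptide and 1 uM ATP (final) in Tris pH7.5, 10 mM MgCl2, 4.5 h at room temperature. Remaining ATP measured by Kinase-Glo luciferase luminescence.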

For test [11] the target is unchanged. In words: qHTS Assay for Inhibitors of CDC-like Kinase 4 (ADP-Glo Assay) (AID 1771). Further: nearly all actives have a fitted effect of over 70% in size. Further: potency means the concentration at half of the fitted maximal effect. The note with it: recombinant CLK4, ADP-Glo luminescence; series mostly up to 80 µM. In a few lines:
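Kinase reaction: Clk4 at 25 nM, RS repeat peptide substrate at 100 uM, ATP at 1 uM, 1 hr, room temperature. Product ADP detected as luciferase signal via ADP-Glo.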

Test [12] has the same target. In words: qHTS Assay for Inhibitors of CDC-like Kinase 4 (ADP-FP Assay) (AID 1795). Further: nearly all actives have a fitted effect of over 60% in size. Further: potency means the concentration at half of the fitted maximal effect. The settings on record: Transcreener ADP fluorescence polarization; series mostly up to 50 µM. In short, it runs like this: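 Recombinant Clk4 (6.25 nM) phosphorylated 100 uM RS repeat peptide with 1 uM ATP in 25 mM Tris pH 7.5, 10 mM MgCl2, 0.5 mM EGTA, 2.5 mM DTT, 0.01% Triton X-100 for 1 h. ADP was detected by Transcreener ADP2 competitive fluorescence polarization after 30 min at room temperature.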

Test [13] addresses Ubiquitin carboxyl-terminal hydrolase 1 (Homo sapiens) (UniProt O94782). In words: Inhibitors of USP1/UAF1: Pilot qHTS (AID 504865).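 Further: rhodamine fluorescence freed from ubiquitin-rhodamine substrate followed over time; top concentration of the series differs between compounds; on the % scale 0 is the no-effect control and ±100 the full control effect; nearly all actives have a fitted effect of over 35% in size.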 The note with it: purified USP1/UAF1, Ub-rhodamine cleavage fluorescence; series mostly up to 54.9 µM. In short, it runs like this:
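USP1/UAF1 complex at 1 nM preincubated 15 min at room temperature with compound, then Ub-Rho substrate added at 150 nM final. Fluorescence (480/540 nm) read kinetically in 50 mM HEPES pH 7.8, 0.5 mM EDTA, 1 mM TCEP, 0.1 mg/ml BSA, 0.01% Tween-20.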

Test [14] in a line: Primary qHTS for small molecule stabilizers of the endoplasmic reticulum resident proteome: Secreted ER Calcium Modulated Protein (SERCaMP) assay (AID 1508630). Further: on the % scale 0 is the no-effect control and ±100 the full control effect. The settings on record: SH-SY5Y GLuc-SERCaMP (Gaussia luciferase released on ER calcium loss) secretion, thapsigargin, luminescence; series mostly up to 38.4 µM. In a few lines:
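GLuc-SERCaMP-expressing SH-SY5Y cells, pretreated 16 h with compound, are challenged with thapsigargin to empty ER calcium stores; after 4 h, coelenterazine is added directly to the medium and luminescence is imaged.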

In test [15] the target is Mitogen-activated protein kinase 10 (Mus musculus) (UniProt Q61831). In words: JNK3 AlphaScreen Assay (AID 530; active means well fitted curve in either direction with a large enough effect, not every such curve was filed as active). The note with it: JNK3 lysate, c-Jun phosphorylation; series mostly up to 57.1 µM. In a few lines:
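Room-temperature AlphaScreen kinase assay; pre-activated HepG2 lysate as JNK3 source, biotin-GST-cJun(1-79) substrate, 10 uM ATP, compound 15 min preincubation.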
For orientation: In Alpha technology, singlet oxygen from a donor bead excites a nearby acceptor bead.

Test [16] addresses 3',5'-cyclic-AMP phosphodiesterase 4B (Homo sapiens) (UniProt Q07343). In words: qHTS Assay for Inhibitors of PDE-IV (AID 607; active means well fitted activation curve with a large enough effect in the main read-out, with a control signal flat, not every such curve was filed as active; further: % of control where 0% means no effect). The settings on record: HEK293 ACTOne CNG channel cells, membrane potential fluorescence; series mostly up to 22.9 µM. In a few lines:
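ACTOne HEK293 cells carry a modified cAMP-gated CNG channel and express endogenous PDE4; plated 1000 cells/well, compounds up to 22.9 uM final. Membrane-potential dye fluorescence (ex 535/em 590) was read; parental cells received 10 uM forskolin + 100 uM RO 20-1724.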

In test [17] the target is Cytochrome P450 2C9 (Homo sapiens) (UniProt P11712). In words: qHTS Assay for Inhibitors and Substrates of Cytochrome P450 2C9 (AID 883). Further: potency means the concentration at half of the fitted maximal effect; nearly all actives have a fitted effect of over 60% in size. The settings on record: recombinant CYP2C9, luciferin-H luminescence, 60 min; series mostly up to 57.1 µM. In a few lines: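 Inhibition of CYP2C9 is scored as loss of luminescence, with 57uM sulphaphenazole defining 100% inhibition. Substrate Luciferin-H is used at 100uM, equal to its KM; enzyme at 10nM in 25mM KPO4, 60 min at 37C with NADPH regeneration.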
Sequence of Cytochrome P450 2C9 (Homo sapiens) (P11712 whole entry, looked up): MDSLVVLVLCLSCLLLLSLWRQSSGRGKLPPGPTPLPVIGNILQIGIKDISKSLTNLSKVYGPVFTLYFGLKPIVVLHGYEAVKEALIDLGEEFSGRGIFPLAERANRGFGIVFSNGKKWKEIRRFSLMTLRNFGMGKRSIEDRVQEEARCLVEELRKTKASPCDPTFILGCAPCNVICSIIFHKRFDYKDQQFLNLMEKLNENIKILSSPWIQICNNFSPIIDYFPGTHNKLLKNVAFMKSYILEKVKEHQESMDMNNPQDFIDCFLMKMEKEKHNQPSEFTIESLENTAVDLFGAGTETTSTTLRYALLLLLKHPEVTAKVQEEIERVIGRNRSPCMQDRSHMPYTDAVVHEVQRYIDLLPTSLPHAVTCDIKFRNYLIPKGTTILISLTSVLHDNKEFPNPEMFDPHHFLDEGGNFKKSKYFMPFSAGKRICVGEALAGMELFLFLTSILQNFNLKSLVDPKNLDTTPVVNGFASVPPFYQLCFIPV

Setting [18] is: measured here: cell count channel max response.
The mark [19] stands for this setting: measured here: lipid channel max response.

Sequence of Ubiquitin carboxyl-terminal hydrolase 1 (Homo sapiens) (O94782 whole entry, looked up): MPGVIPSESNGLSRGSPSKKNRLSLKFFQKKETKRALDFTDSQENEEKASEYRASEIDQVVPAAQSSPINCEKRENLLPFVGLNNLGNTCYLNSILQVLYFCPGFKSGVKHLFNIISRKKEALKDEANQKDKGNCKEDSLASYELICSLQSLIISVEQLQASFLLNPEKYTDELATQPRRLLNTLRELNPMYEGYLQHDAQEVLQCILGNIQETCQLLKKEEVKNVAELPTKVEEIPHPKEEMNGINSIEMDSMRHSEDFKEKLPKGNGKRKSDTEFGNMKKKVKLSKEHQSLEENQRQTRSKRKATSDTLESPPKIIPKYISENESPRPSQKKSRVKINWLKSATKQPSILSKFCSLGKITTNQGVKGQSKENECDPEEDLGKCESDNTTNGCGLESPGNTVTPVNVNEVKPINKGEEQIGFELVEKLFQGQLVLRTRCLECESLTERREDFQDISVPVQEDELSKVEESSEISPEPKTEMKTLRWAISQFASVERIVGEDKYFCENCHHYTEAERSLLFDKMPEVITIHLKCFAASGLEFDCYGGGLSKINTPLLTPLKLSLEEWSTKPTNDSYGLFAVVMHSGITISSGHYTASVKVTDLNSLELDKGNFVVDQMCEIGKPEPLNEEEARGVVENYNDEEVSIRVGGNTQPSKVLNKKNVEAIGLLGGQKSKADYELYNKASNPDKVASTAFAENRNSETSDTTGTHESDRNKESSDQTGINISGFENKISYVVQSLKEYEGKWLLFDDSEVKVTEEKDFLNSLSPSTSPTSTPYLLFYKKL
Sequence of Lysosomal acid glucosylceramidase (Homo sapiens) (P04062 whole entry, looked up): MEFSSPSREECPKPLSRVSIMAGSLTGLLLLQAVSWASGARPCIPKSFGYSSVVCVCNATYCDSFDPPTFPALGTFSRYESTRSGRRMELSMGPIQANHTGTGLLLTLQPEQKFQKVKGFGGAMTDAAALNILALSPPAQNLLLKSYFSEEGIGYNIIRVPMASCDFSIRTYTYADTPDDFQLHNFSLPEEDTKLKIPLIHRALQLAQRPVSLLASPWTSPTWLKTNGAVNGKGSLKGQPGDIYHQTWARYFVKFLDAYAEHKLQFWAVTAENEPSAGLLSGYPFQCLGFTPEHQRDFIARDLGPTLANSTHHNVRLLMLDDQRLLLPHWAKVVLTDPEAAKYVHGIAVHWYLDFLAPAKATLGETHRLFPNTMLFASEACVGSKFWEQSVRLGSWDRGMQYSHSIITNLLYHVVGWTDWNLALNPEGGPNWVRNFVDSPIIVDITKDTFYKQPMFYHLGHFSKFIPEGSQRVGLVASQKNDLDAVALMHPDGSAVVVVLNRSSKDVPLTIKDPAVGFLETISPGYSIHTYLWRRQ
Sequence of Dual specificity protein kinase CLK4 (Homo sapiens) (Q9HAZ1 whole entry, looked up): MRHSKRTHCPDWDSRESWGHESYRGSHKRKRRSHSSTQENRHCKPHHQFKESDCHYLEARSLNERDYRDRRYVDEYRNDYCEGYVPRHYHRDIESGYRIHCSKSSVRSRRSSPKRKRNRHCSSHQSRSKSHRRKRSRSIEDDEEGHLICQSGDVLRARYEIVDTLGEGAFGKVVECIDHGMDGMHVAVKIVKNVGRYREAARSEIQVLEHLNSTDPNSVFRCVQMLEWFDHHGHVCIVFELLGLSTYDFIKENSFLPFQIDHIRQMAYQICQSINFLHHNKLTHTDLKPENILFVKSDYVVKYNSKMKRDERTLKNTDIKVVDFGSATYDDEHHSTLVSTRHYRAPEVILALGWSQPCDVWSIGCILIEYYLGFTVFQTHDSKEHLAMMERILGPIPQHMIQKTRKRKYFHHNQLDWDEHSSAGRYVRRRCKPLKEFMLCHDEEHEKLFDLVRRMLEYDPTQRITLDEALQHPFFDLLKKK
Sequence of 3',5'-cyclic-AMP phosphodiesterase 4B (Homo sapiens) (Q07343 whole entry, looked up): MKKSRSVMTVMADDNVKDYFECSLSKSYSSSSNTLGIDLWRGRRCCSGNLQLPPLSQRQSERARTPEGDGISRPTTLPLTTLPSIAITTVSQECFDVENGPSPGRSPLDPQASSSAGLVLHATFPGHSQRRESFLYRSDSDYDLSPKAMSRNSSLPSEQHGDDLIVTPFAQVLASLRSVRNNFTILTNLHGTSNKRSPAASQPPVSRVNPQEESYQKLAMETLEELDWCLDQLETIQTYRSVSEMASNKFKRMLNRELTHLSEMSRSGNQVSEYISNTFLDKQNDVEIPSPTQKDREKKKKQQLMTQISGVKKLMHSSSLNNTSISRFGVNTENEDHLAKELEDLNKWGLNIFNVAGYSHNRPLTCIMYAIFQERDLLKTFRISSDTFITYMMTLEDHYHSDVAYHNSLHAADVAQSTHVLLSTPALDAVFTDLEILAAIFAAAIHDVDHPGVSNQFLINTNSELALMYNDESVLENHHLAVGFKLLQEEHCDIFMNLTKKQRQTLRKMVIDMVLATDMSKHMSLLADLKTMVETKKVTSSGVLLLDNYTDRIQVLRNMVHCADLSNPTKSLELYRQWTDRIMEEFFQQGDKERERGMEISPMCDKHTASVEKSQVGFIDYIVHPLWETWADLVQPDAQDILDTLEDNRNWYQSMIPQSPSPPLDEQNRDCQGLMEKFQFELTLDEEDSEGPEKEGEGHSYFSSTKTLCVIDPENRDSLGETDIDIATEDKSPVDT
Sequence of Cytochrome P450 3A4 (Homo sapiens) (P08684 whole entry, looked up): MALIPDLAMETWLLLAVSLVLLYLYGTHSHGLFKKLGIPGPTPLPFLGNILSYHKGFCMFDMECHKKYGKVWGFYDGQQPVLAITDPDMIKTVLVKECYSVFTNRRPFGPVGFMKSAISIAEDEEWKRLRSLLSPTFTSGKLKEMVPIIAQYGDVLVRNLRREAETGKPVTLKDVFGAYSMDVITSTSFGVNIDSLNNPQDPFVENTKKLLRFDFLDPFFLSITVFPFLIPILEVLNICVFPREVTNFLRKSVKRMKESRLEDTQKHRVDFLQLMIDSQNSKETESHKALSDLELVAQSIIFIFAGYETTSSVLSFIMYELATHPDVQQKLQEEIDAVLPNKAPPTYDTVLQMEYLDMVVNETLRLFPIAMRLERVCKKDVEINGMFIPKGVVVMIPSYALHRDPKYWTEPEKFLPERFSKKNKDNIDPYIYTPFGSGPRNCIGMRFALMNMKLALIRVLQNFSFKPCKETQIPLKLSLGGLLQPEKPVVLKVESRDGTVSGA

On to `O=c1cnc2cnc(Nc3ccccc3)nc2n1C1CC1`, for which the Potency in test [1] was > 11.4 µM (inactive); in test [3] it was 0.631 µM (active); in [6], > 9.22 µM (inactive); in test [7], > 46 µM (inactive); in test [10], 2 µM (active); in test [11], 2.51 µM (active). Moreover, the Potency in test [12] was 1.58 µM (active). Moreover, the activity change, negative = inhibition in [2] was -23.3% (inactive); in [4], -2.7% (inactive); in test [9], -0.874% (inactive). Besides, the activity, negative = inhibition in [5] was -21.3% (inactive). The Potency result in [8], in test [13] and in test [14] was “inactive” throughout. For the same compound, the results for the max response in test [9] (setting [18]) and in [9] (setting [19]) were 4.87% and 2.12%, respectively.
With `COCCn1c(=O)c(-c2cccc(C#N)c2)nc2cnc(Oc3ccccc3)nc21`, the Potency in test [1] is > 11.4 µM (inactive); in [3] it was 15.8 µM (active); in [6], > 9.22 µM (inactive); in [7], > 46 µM (inactive); in test [17], 7.94 µM (active). The activity change, negative = inhibition was -13% (inactive) in test [2], 2.72% (inactive) in [4] and -5.58% (inactive) in test [9]. Further, the activity, negative = inhibition in [5] is -11.3% (inactive). For the same compound, the compound was classed as inactive in test [15]. Also, the Potency entry in test [16], in [8], in test [10], in test [11], in test [12] and in test [13] was “inactive” in each case. In addition, the Potency entry in test [14] was “inactive”. In addition, the max response in test [9] (setting [18]) is -1.86%; in test [9] (setting [19]) it was -8.56%.
Consider `COCCNc1ncnc2ccc(-c3ccoc3)cc12`, for which the Potency is > 11.4 µM (inactive) in test [1]; 15.8 µM (active) in [3]; > 46 µM (inactive) in [6]; > 46 µM (inactive) in [7]; 0.891 µM (active) in test [10]; 1 µM (active) in test [11]. The Potency in [12] is 0.224 µM (active). Also, the activity change, negative = inhibition is -23.8% (inactive) in [2], 11.2% (inactive) in test [4] and 0.0459% (inactive) in test [9]. For the same compound, the activity, negative = inhibition in test [5] is -12.8% (inactive). Besides, the outcome in test [15] was inactive. The Potency entry in test [16], in [13] and in test [14] was “inactive” each time. Besides, the max response was 6.14% in [9] (setting [18]) and 3.39% in [9] (setting [19]).
